A selection: hits, their analogues and other compounds. The true share with any hit is near 4.2%.
DAX1 StAR inh: blocks DAX1 repression of SF-1 activated StAR promoter; 370,000 compounds, 1.1% hits; HEK293T StAR-luciferase reporter, SF-1/DAX-1 repression relief; inhibition, % at 6.8 µM; AID 652010;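 active means inhibition above the mean over all tested compounds plus 3 SD, cut at about 3.6% in these data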;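 further: higher inhibition means more luminescence from relief of DAX-1 repression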
hcDAF12 agonist: activates DAF-12 receptor from parasite H. contortus | HEK293 hcDAF-12 lit1-tk-luc reporter, luminescence; 0% DMSO, 100% Δ7-dafachronic acid | activation, % at 6.8 µM | 370,000 compounds, 1.4% hits | AID 652067;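 active means activation above the mean of all tested compounds plus 3 SD, cut at about 5.5% in these data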
ssDAF-12 act: S. stercoralis DAF-12 activation, primary screen. 370,000 compounds, 1% hits. HEK293 ssDAF-12/GRIP1 lit1-tk-luc reporter, luminescence; % of 3 µM dafachronic acid response. activation, % at 6.8 µM. AID 652126;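 active means activation above the mean over all tested compounds plus 3 SD, cut at about 0.9% in these data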
hgDAF-12 ag: agonists of H. glycines DAF-12 nuclear receptor. HEK293 GAL4-hgDAF12 UAS-luciferase reporter, agonist luminescence; normalized to butyrate control. activation, % at 6.8 µM. 370,000 compounds, 1.8% hits. AID 687014;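 active means activation above a cutoff set at the mean of all screened compounds plus 3 SD, cut at about 10% in these data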
esBAF inh: blocks esBAF chromatin remodeling in mouse ES cells | Bmi1-luciferase knock-in reporter, 24 h; 100% = twice the neutral-well signal | reporter increase, % at 12.5 µM | 350,000 compounds, 2% hits | AID 602393; in the data active means activation above about 40%;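 further: a rise in the Bmi1 reporter signal indicates esBAF inhibition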
Wnt act: activates Wnt/beta-catenin signaling in a reporter cell assay; activator, plate reader; activation, % at 9.35 µM; 300,000 compounds, 1.2% hits; in the data active means activation above about 30%, passing the limit was not always enough
Each line names hits and unclear results; the compound was inactive in the other large screens.

Clc1cccc(Cl)c1CSc1nnc(/C=C/c2ccccc2)o1	none (no result: Wnt act)
O=C(NCc1ccccc1Cl)[C@H]1[C@H](CO)[C@H]2Cn3c(cccc3=O)[C@H]2N1C(=O)C1CCCC1	none (no result: DAX1 StAR inh, hcDAF12 agonist, ssDAF-12 act, hgDAF-12 ag, Wnt act)
CCCOc1cccc(C2C(C(=O)c3ccc(C)o3)=C(O)C(=O)N2CCN2CCOCC2)c1 (stereo unspecified)	hcDAF12 agonist 5.8
OC(c1ccc(F)cc1)c1nc(/C=C/c2ccccc2)cs1 (stereo unspecified)	esBAF inh 50, Wnt act inconclusive
Cc1cc(=O)[nH]c(N=N/C(=N/Nc2ccc(O)cc2)c2ccccc2)n1	esBAF inh 49 (no result: Wnt act)
CCCCN1C(=O)/C(=C2\SC(N3CCOCC3)=NC2=O)c2ccccc21	hcDAF12 agonist 5.9
Cc1noc(C)c1NC(=O)N(C)C[C@H]1Oc2ccc(NC(=O)C3CCCCC3)cc2CC(=O)N([C@H](C)CO)C[C@@H]1C	none (no result: DAX1 StAR inh, hcDAF12 agonist, ssDAF-12 act, hgDAF-12 ag, Wnt act)
CCN(CC)CC(=O)Nc1ccc(-c2nc3cc(NC(=O)CN(CC)CC)ccc3o2)cc1	ssDAF-12 act 1.0
O=[N+]([O-])c1ccc2[nH]c(=S)sc2c1	ssDAF-12 act 2.2 (no result: esBAF inh)
O=S1(=O)N=C(Nc2nc3c(s2)CCCC3)c2ccccc21	hgDAF-12 ag 11
CO[C@H]1CN(C)C(=O)c2cc(NC(=O)Nc3ccc4c(c3)OCO4)ccc2OC[C@H](C)NC[C@H]1C	esBAF inh 44 (no result: DAX1 StAR inh, hcDAF12 agonist, ssDAF-12 act, hgDAF-12 ag, Wnt act)
COc1ccc(-n2nc(C(=O)NCC(=O)N3CCN(c4ccccc4F)CC3)c3ccccc3c2=O)cc1OC	none
COc1cc(C(c2c(C(=O)O)[nH]c3ccccc23)c2c(C(=O)O)[nH]c3ccccc23)ccc1OCc1ccccc1	hcDAF12 agonist 5.9
O=C(NCc1ccccc1)c1ccc(Cl)c(S(=O)(=O)N2CCCC2)c1	none

Bioassay records: PubChem, several laboratories
